Assay results published in PubChem BioAssay AID1851 (National Center for Advancing Translational Sciences (NCATS), 2009).
About 2,600 (16%) of roughly 16,000 compounds were called active. About 20% were inconclusive and are not listed. The call rests on the fitted dose curve; in most records, active means well fitted curve in the direction sought with a large enough effect; inconclusive means small, poorly fitted or top-dose-only effect, or effect the other way; inactive means no such curve, though single readings can be large or run the other way. A selection follows.

Molecular target: Cytochrome P450 2D6 (Homo sapiens) (UniProt P10635)
Experiment: Cytochrome panel assay with activity outcomes
Settings: recombinant CYP, pro-luciferin dealkylation, luminescence, p450-cyp2d6; series mostly up to 57.1 µM
On the % scale 0 is the no-effect control and ±100 the full control effect.

Chain of Cytochrome P450 2D6 (Homo sapiens) (P10635 whole entry, looked up): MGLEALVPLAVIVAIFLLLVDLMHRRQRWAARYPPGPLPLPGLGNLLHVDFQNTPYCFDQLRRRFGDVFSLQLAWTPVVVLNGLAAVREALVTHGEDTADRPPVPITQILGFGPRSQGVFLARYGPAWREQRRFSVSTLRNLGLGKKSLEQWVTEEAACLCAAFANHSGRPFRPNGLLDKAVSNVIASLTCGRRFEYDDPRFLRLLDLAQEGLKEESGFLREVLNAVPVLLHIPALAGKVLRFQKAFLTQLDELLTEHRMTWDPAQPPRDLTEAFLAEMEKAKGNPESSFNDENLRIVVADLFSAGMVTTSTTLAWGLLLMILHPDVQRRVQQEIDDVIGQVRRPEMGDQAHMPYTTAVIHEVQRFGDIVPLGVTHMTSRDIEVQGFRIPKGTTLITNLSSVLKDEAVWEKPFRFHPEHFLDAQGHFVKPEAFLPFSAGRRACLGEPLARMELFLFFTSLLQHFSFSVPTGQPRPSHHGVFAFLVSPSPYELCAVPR

| Compound | AC50 | activity, negative = inhibition |
| --- | --- | --- |
| CCOC(=O)c1cnc2ccc(C)cc2c1Sc1ccccc1C(=O)OC | inactive |  |
| Cc1sc(NC(=O)c2ccco2)c(C(c2ccncc2)N2CCOCC2)c1C (stereo not drawn) | inactive |  |
| CS(=O)(=O)Nc1cccc(-c2nc(NCc3ccccc3)c3ccccc3n2)c1 | 20 µM (active) |  |
| CSc1nc2cc(S(=O)(=O)N3CCCCC3)ccc2s1 |  | 11.3% [at 11.4 µM] (inactive) |
| O=C(NCc1ccc(F)cc1)C1CCN(S(=O)(=O)N2CCCCC2)CC1 | inactive |  |
| O=C1c2ccccc2C2=Nc3ccccc3SC(c3ccccc3F)C12 (stereo not drawn) | inactive |  |
| COC(=O)[C@H](CCSC)NC(=O)C/C=C\[C@@H](C)CO |  | 4.64% [at 11.4 µM] (inactive) |
| Clc1ccc(C2=C3CCCCn4c(-c5ccccc5)c[n+](c43)C2)cc1 | 1 µM (active) |  |
| COc1ccc(-c2cc(C(F)(F)F)nc(NCc3cccnc3)n2)cc1 | 31.6 µM (active) |  |
| Cc1cccc(-c2n[nH]c([N+](=O)[O-])n2)c1 | inactive |  |
| Cn1c(=O)cnc2cnc(Nc3ccccc3)nc21 | inactive |  |
| Cc1cccc(Oc2coc3cc(OC(=O)c4cccs4)ccc3c2=O)c1 | inactive |  |
| CCOC(=O)CSc1cc(CS(=O)c2ccc(Cl)cc2)nc(-c2ccccc2)n1 (stereo not drawn) | 14.1 µM (active) |  |
| COc1cc(NC(=S)Nc2ccc(S(=O)(=O)N3CCOCC3)cc2)cc(OC)c1OC | inactive |  |
| Cc1sc2ncnc(OCC(=O)NC(C)C)c2c1C | inactive |  |
| Cc1ccc(N(C(=O)c2csnn2)C(C(=O)NC(C)(C)C)c2cccs2)cc1 (stereo not drawn) | inactive |  |
| Cc1nc2nc(-c3ccc(Cl)cc3)nn2c(C)c1Cl | inactive |  |
| Cc1ccccc1-c1nc(N(C)C)c2ccccc2n1 | 12.6 µM (active) |  |
| CCOc1ccc(C(CC(=O)O)NC(=O)COc2ccccc2)cc1 (stereo not drawn) | inactive |  |
| CC(C)(C)c1cccc(Oc2nn[nH]n2)c1 | inactive |  |
| COc1ccc2oc(-c3ccc(C)c(NC(=O)CSc4ccc(Cl)cc4)c3)nc2c1 | 2.51 µM (active) |  |
| Cc1ccc([C@@H](O)c2cnc(C)n2Cc2ccccc2)cc1 | 0.631 µM (active) |  |
| Cn1c(=O)c(-c2ccc(Cl)cc2)nc2cnc(Nc3ccccc3)nc21 | inactive |  |
| CC(C)CNc1nc(N)[nH]c(=O)c1NC=O |  | -2.42% [at 11.4 µM] (inactive) |
| Cc1ccc(/C=N/n2c(COc3ccccc3)n[nH]c2=S)s1 | inactive |  |
| CN(C)S(=O)(=O)Oc1cccc(C(=O)Nc2ccc(Cl)c(Cl)c2)c1 | inactive |  |

| Compound | AC50 | activity, negative = inhibition |
| --- | --- | --- |
| Cc1ccc(OCC(=O)NC2=NCCS2)cc1 | inactive |  |
| N#C/C(=C\N1CCNC1=S)C(=O)c1ccc2ccccc2c1 |  | -0.81% [at 11.4 µM] (inactive) |
| CCOc1ccc(N(CCC#N)S(=O)(=O)c2ccc(OC)cc2)cc1 | inactive |  |
| Cc1cc2cccc(C)c2nc1SCC(=O)N(C)c1nc(-c2ccccc2)cs1 | inactive |  |
| COc1c(O)cc2c(c1O)[C@@H]1O[C@@H](CO)[C@@H](O)[C@@H](O)[C@@H]1OC2=O | inactive |  |
| C[C@H](O)[C@H](O)[C@@H]1CNc2nc(N)[nH]c(=O)c2N1 | inactive |  |
| CC1(C)CC(=O)C/C(=N/NC(=O)CCCOc2ccc(Cl)cc2Cl)C1 | inactive |  |
| CCCCCCCC/C=C\CCCCCCCC(=O)NCCc1ccc(O)c(O)c1 | inactive |  |
| C[C@@H](C(=O)NCCF)[C@H]1C[C@]1(C)[C@H](NC(=O)OCc1ccccc1)c1ccccc1 | 6.31 µM (active) |  |
| Cc1ccc(-n2c(-c3ccccc3)cc(=O)nc2C)cc1 | inactive |  |
| CS(=O)(=O)N1CCC2(CC1)CN(C(c1ccccc1)c1ccccc1)C2 | 2.51 µM (active) |  |
| CC1=C(C(N)=O)C(c2ccccc2)n2nc(-c3ccncc3)nc2N1 (stereo not drawn) | inactive |  |
| O=c1oc(-c2ccco2)nc2c1cnn2-c1ccccc1 | inactive |  |
| O=C(c1cccc(F)c1)N1CCC[C@@]2(CCN(c3ccccc3)C2)C1 | inactive |  |
| COC(=O)c1ccc(N2CCN(c3ccccc3)CC2)c(NC(=O)C2CC2)c1 | inactive |  |
| CN(C)c1ccc(-c2nc(NCCc3cnc[nH]3)c3ccccc3n2)cc1 | 7.94 µM (active) |  |
| O=C(O)COC(=O)Cc1ccccc1Nc1c(Cl)cccc1Cl |  | -2.87% [at 25.6 µM] (inactive) |
| CCCc1cc2c(=O)c(-c3ccc4c(c3)OCCO4)coc2cc1OC(=O)c1ccco1 | inactive |  |
| CC(=O)OC[C@@H]1O[C@@H](O/N=C2/C[C@@H](O)[C@@H](O)[C@@H]3[C@@H]4C(=O)N(Cc5ccccc5)C(=O)[C@H]4CC[C@@H]23)[C@H](OC(C)=O)[C@H](OC(C)=O)[C@@H]1OC(C)=O | 3.98 µM (active) |  |
| Cc1cc(C)c(S(=O)(=O)Nc2cccc(C(F)(F)F)c2)c(C)c1 | inactive |  |
| CC(=O)OC[C@@H]1O[C@H](C/C=N\O[C@@H]2O[C@H](COC(C)=O)[C@@H](OC(C)=O)[C@H](OC(C)=O)[C@H]2OC(C)=O)C=C[C@@H]1OC(C)=O | 3.98 µM (active) |  |
| O=C(Nc1ccccn1)c1ccco1 | inactive |  |
| C[C@@H](C(=O)O)c1ccc(C(=O)c2cccs2)cc1 | inactive |  |
| Clc1ccc2c(c1)N(CCCN1CCCC13CCCCC3)c1ccccc1S2 | 0.00794 µM (active) |  |
| O=C(c1cc(Cl)c(=O)n(Cc2ccc(Cl)cc2)c1)N1CCOCC1 | inactive |  |
| CCOC(=O)C1=C(C)NC(=O)NC1c1ccoc1 (stereo not drawn) | inactive |  |

| Compound | AC50 | activity, negative = inhibition |
| --- | --- | --- |
| COCCn1c(=O)c(C)nc2cncnc21 | inactive |  |
| Nc1nonc1-n1nncc1-c1ccccc1 | inactive |  |
| COC(=O)c1c(-n2c(C)cc(C=O)c2C)sc2c1CCCC2 | inactive |  |
| C[N+](C)(C)CC(=O)O | inactive |  |
| C/C(CC(=O)Nc1cc(C)ccn1)=N\NC(=O)COc1cccc(C)c1 | inactive |  |
| CN(C)CCCNC(=O)c1cc2c3ccccc3n(C)c2s1 | inactive |  |
| COc1ccc(CCC(C)NC2C3CC4CC(C3)CC2C4)cc1 (stereo not drawn) | 3.55 µM (active) |  |
| Cc1nc(NC(=O)c2ccco2)sc1-c1csc(Nc2ccc(Cl)cc2Cl)n1 | inactive |  |
| Cc1ccc(NC2=NC(c3ccccc3)n3c(nc(C)cc3=O)N2)c(C)c1 (stereo not drawn) | inactive |  |
| COc1ccc(C(=O)N2CC3(CC(c4cccc([N+](=O)[O-])c4)=NO3)C[C@H]2C(=O)NCC(N)=O)cc1 (stereo partly drawn) | inactive |  |
| COCCNc1nc(-c2ccccc2CN(C)C)nc2ccccc12 | 12.6 µM (active) |  |
| CC(=O)Nc1ccc(S(=O)(=O)N2CCN(c3nc(NC4CCCC4)c4ccccc4n3)CC2)cc1 | 12.6 µM (active) |  |
| O=C(O)CCC(=O)CCC(=O)c1ccccc1 | inactive |  |
| CC(C)=C[C@H]1[C@@H](COC(=O)c2ccccc2Cl)C1(C)C |  | -3.97% [at 11.4 µM] (inactive) |
| CNC(=O)c1cc2c(cn1)[nH]c1ccccc12 | inactive |  |
| CC(C)CN1CCC2(CC1)CCN(S(=O)(=O)c1ccccc1)CC2 | 1 µM (active) |  |
| COc1ccc(NC(=O)N2CC3(CCN(C(=O)c4ccco4)CC3)C2)cc1 | inactive |  |
| O=C(O)CNc1ccc(C(=O)O)cc1 |  | 8.05% [at 11.4 µM] (inactive) |
| OC[C@H]1O[C@H](n2cnc3c(NC4CCCC4)nc(Cl)nc32)[C@@H](O)[C@@H]1O | inactive |  |
| COC(=O)C1=C(C)NC(C)=C(C(=O)OC(C)C)C1c1cccc2nonc12 (stereo not drawn) | inactive |  |
| CCC(=S)/C=C1\Sc2ccccc2N1CCCS(=O)(=O)O | inactive |  |
| O=C(O)c1cc2c(o1)CCC/C2=N\O | inactive |  |
| NCCCCCc1nnc(SCc2ccc(Cl)cc2Cl)o1 | 1.41 µM (active) |  |
| O=C(O)C1=CCNCC1 | inactive |  |
| O=C(O)CC[C@@H](C(=O)O)N1C(=O)[C@@H]2[C@@H]3CC[C@H](C3)[C@@H]2C1=O |  | 13.3% [at 11.4 µM] (inactive) |
| CC(=O)OC[C@@H]1O[C@H](CCO/N=C(\C)CCN2CCc3nc(-c4ccccc4)c(-c4ccccc4)cc3C2)C=C[C@@H]1OC(C)=O |  | -10.6% [at 11.4 µM] (inactive) |

| Compound | AC50 | activity, negative = inhibition |
| --- | --- | --- |
| Cn1cccc1C(=O)C(=O)Nc1cccc(Cl)c1Cl | inactive |  |
| CC1Cc2ccccc2N1C(=O)CCN1C(=O)C2C3C=CC(C3)C2C1=O (stereo not drawn) | inactive |  |
| COCc1nnc(NC(=O)c2ccc(S(=O)(=O)N3CCCCCC3)cc2)o1 | inactive |  |
| COc1ccc(Cc2nnc(NC(=O)CSc3ccc(C)cc3)s2)cc1OC | inactive |  |
| Cn1c(=O)cc(SCC(=O)NCCCN2CCOCC2)c2ccc(Cl)cc21 | inactive |  |
| O=C(Nc1ccccc1)N1CC[C@@]2(CCCN(C(=O)c3cnccn3)C2)C1 | inactive |  |
| CCc1ccc(C(=O)COC(=O)C(Cc2ccccc2)NC(=O)C2CCC(C)CC2)cc1 (stereo not drawn) | inactive |  |
| CC(/C=N/NC(=O)c1cccc([N+](=O)[O-])c1)=C\c1ccccc1 | inactive |  |
| CCOc1ccc(CC(=O)C2C(=O)CCCC2=O)cc1OCC | inactive |  |
| N#CCCn1c(=O)c(-c2ccc(F)cc2)nc2cnc(Oc3cccc(Cl)c3)nc21 | inactive |  |
| Cc1sc(NC(=O)/C=C/c2ccc(C(C)C)cc2)c(C#N)c1C | inactive |  |
| CC(C)=CCc1c(C)nc2ccccc2c1C(=O)O | inactive |  |
| N#CCSc1ncnc2c1cnn2CCO | inactive |  |
| O=C(O)COc1ccc(OCCNC[C@@H](O)COc2ccccc2)cc1 | inactive |  |
| C=CC1=C(C(=O)O)N2C(=O)[C@@H](NC(=O)/C(=N\OCC(=O)O)c3csc(N)n3)[C@@H]2SC1 |  | -1.18% [at 25.6 µM] (inactive) |
| O=C(c1cc(C(F)(F)F)cc(C(F)(F)F)c1)N1CCC2(CCCN(Cc3ccncc3)C2)CC1 | inactive |  |
| CCOc1ccccc1NC(=O)CN1CCC(NC(=O)c2ccccc2)CC1 | 15.8 µM (active) |  |
| COc1ccc(C(=O)N2CCC3(CCN(C)CC3)CC2)cc1 | inactive |  |
| CCN1CCN(C(=O)CCc2nc3ccccc3c(=O)[nH]2)CC1 | inactive |  |
| CCOC(=O)N/N=C/c1ccc(C)o1 | inactive |  |
| CCC(CC)C(=O)Nc1cccc(C(=O)Nc2ccc(OC)cc2[N+](=O)[O-])c1 | inactive |  |
| Nc1ncnc2c1nc(Sc1ccc(Cl)cc1)n2[C@@H]1O[C@H]2COP(=O)(O)O[C@@H]2[C@H]1O | inactive |  |
| O=C(c1csnn1)N1CCC2(CCCN(c3ccc(-c4ccccc4)cc3)C2)CC1 | inactive |  |
| CCOC(=O)c1oc2ccccc2c1NC(=O)c1ccc2c(c1)OCO2 | 3.55 µM (active) |  |
| CC(=O)N(/N=C/c1cccc(C)c1)c1nc(-c2ccc(Br)cc2)cs1 | inactive |  |
